Experimental data as given in PubChem BioAssay (NCI).
“And” between values parts separate entries of the source, which are not always exact repeats. Identical values can stand only once. The panel holds about 83,000 compounds, 20% with a hit somewhere; the sample as a whole holds those more often.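 Note: values are percent growth. 100 is the growth of untreated cells, values between 100 and 0 indicate rising inhibition; between -100 and 0 indicates cell death.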 The source made the active and inactive calls. How the source made its calls: active means growth percent below 10; inactive means the rest.

Experiments:
Assay in all cases: NCI-60 one-dose screen, 48 h (100 = growth as untreated, 0 = no growth, -100 = all killed)
Conditions in all cases: 10 µM unless noted
NCI-H23 lung = test system: NCI-H23 lung
NCI-H226 lung = test system: NCI-H226 lung
NCI-H322M lung = test system: NCI-H322M lung
HOP-62 NSCLC = test system: HOP-62 NSCLC
NCI-H460 lung = test system: NCI-H460 lung
HOP-92 NSCLC = test system: HOP-92 NSCLC
NCI-H522 lung = test system: NCI-H522 lung
A549/ATCC NSCLC = test system: A549/ATCC NSCLC
786-0 renal = test system: 786-0 renal
COLO 205 colon = test system: COLO 205 colon

SMILES | growth (NCI-H23 lung) | growth (NCI-H226 lung) | growth (NCI-H322M lung) | growth (HOP-62 NSCLC) | growth (NCI-H460 lung) | growth (HOP-92 NSCLC) | growth (NCI-H522 lung) | growth (A549/ATCC NSCLC) | growth (786-0 renal) | growth (COLO 205 colon)
COc1cc(C(=O)c2ccc3c(c2)OCO3)cc(OC)c1OC | 49.2% (inactive) and 40.8% (inactive) | 52.4% (inactive) and 72.9% (inactive) | 41% (inactive) and 55.4% (inactive) | 38.8% (inactive) and 41.6% (inactive) | 14.3% (inactive) and 10.9% (inactive) | 37.9% (inactive) and 62.8% (inactive) | 44.6% (inactive) and -30.4% (active) | 33.9% (inactive) and 34.9% (inactive) | 56.2% (inactive) and 46% (inactive) | 19.2% (inactive) and 20.8% (inactive)
O=C(O)CN(CCN(CC(=O)O)CC(=O)O)CCN(CC(=O)O)CC(=O)O | -19% (active) and 104% (inactive) and 110% (inactive) | 15.7% (inactive) and 98.6% (inactive) and 90.3% (inactive) | -3.44% (active) and 107% (inactive) and 116% (inactive) | -75.5% (active) and 97.4% (inactive) and 99.5% (inactive) | -51.4% (active) and 119% (inactive) | 103% (inactive) and 102% (inactive) | -27.9% (active) and 107% (inactive) and 88.5% (inactive) | -85.5% (active) and 106% (inactive) and 98.9% (inactive) | -20.3% (active) and 102% (inactive) and 105% (inactive) | 23% (inactive) and 91.5% (inactive) and 104% (inactive)
O=CC(O)C(O)C(O)CO (centres undefined) | 13.3% (inactive) and 100% (inactive) | 93.9% (inactive) and 101% (inactive) | 101% (inactive) and 96.6% (inactive) | 114% (inactive) and 97.6% (inactive) | 98.7% (inactive) and 111% (inactive) | 119% (inactive) | 33.4% (inactive) | 102% (inactive) | 104% (inactive) and 97.6% (inactive) | 97.7% (inactive) and 106% (inactive)
CN1CCN(c2ccc3nc(-c4c(N)c5c(F)cccc5[nH]c4=O)[nH]c3c2)CC1 | 27.9% (inactive) and 34.1% (inactive) | 54.8% (inactive) and 71.3% (inactive) | 52.4% (inactive) and 61.6% (inactive) | 23.4% (inactive) and 24.6% (inactive) | 6.56% (active) and 7.99% (active) | 43.9% (inactive) and 44.5% (inactive) | 18.5% (inactive) and 53.8% (inactive) | 12.9% (inactive) and 22.3% (inactive) | 38.1% (inactive) and 24.8% (inactive) | 5.09% (active) and 26.8% (inactive)
COc1ccc2nc(Cl)cc(C)c2c1 | 101% (inactive) and 107% (inactive) | 96.5% (inactive) and 104% (inactive) | 91.3% (inactive) and 98.1% (inactive) | 104% (inactive) and 65% (inactive) | 100% (inactive) and 111% (inactive) | 104% (inactive) and -11.5% (active) | 97.5% (inactive) and 112% (inactive) | 96.5% (inactive) and 109% (inactive) | 97.2% (inactive) and 79.2% (inactive) | 104% (inactive) and 131% (inactive)
CC(C)CNC(=O)c1ccccc1C(=O)NC1(C(=O)NCC(C)C)CCCC1 | 100% (inactive) and 108% (inactive) | 99% (inactive) and 103% (inactive) | 112% (inactive) and 106% (inactive) | 102% (inactive) and 95.6% (inactive) | 108% (inactive) and 113% (inactive) | 117% (inactive) | 95.9% (inactive) | 95.7% (inactive) and 107% (inactive) | 107% (inactive) and 99% (inactive) | 102% (inactive) and 121% (inactive)
COc1ccc(CCN(C)CCCC(C#N)(c2ccc(OC)c(OC)c2)C(C)C)cc1OC (centres undefined) | 86.9% (inactive) and 106% (inactive) and 86.1% (inactive) | 113% (inactive) and 102% (inactive) and 101% (inactive) | 96.4% (inactive) and 91.3% (inactive) | 90.8% (inactive) and 86.4% (inactive) | 95.5% (inactive) and 111% (inactive) and 102% (inactive) | 81.2% (inactive) | 98.8% (inactive) and 91.6% (inactive) | 87.5% (inactive) and 104% (inactive) and 101% (inactive) | 93.7% (inactive) and 88.8% (inactive) and 107% (inactive) | 100% (inactive) and 109% (inactive) and 101% (inactive)
CCN(CC)CCC(CNc1ccnc2cc(Cl)ccc12)c1ccc(OC)cc1 (centres undefined) | 72.4% (inactive) and 66.1% (inactive) | 97.2% (inactive) and 95.5% (inactive) | 60.4% (inactive) and 64.8% (inactive) | 83.4% (inactive) and 77.7% (inactive) | 70.1% (inactive) and 62.9% (inactive) | 47.3% (inactive) and 59.4% (inactive) | 25.8% (inactive) and 20.3% (inactive) | 78.9% (inactive) and 88.3% (inactive) | 62.1% (inactive) and 73.7% (inactive) | 33.3% (inactive) and -41.5% (active)
c1ccc2cc(C[n+]3ccn(Cc4ccc5ccccc5n4)c3)ccc2c1 | -4.2% (active) and 29.2% (inactive) | 19.6% (inactive) and 46.4% (inactive) | 34.8% (inactive) and 75% (inactive) | 1.85% (active) and 44.3% (inactive) | 11.1% (inactive) and 35.8% (inactive) | -20.1% (active) and -5.22% (active) | -27.4% (active) and 6.58% (active) | 37.3% (inactive) and 59.3% (inactive) | 30.9% (inactive) and 76.1% (inactive) | -38.3% (active) and -35.3% (active)
Oc1ccc(/C=C/c2ccccc2)cc1 | 73.2% (inactive) and 76.4% (inactive) | 104% (inactive) and 103% (inactive) | 77.6% (inactive) and 83.4% (inactive) | 109% (inactive) and 87.9% (inactive) | 73.4% (inactive) and 61.5% (inactive) | 95.7% (inactive) | 72.1% (inactive) and 29.2% (inactive) | 76.1% (inactive) and 59.9% (inactive) | 32.8% (inactive) and 45.1% (inactive) | 104% (inactive) and 132% (inactive)
S=C(S)N1CCCC1 | 108% (inactive) and 102% (inactive) | 108% (inactive) and 111% (inactive) | 107% (inactive) and 97.7% (inactive) | 124% (inactive) and 100% (inactive) | 62.2% (inactive) | 91.9% (inactive) and 88% (inactive) | 8.09% (active) and -11.7% (active) | 70.6% (inactive) and 58.4% (inactive) | 103% (inactive) and 106% (inactive) | 60.7% (inactive) and 49.9% (inactive)
CC(O)(CC(=O)CC(=O)c1ccccc1)c1ccccc1 (centres undefined) | 102% (inactive) and 87.4% (inactive) | 93.9% (inactive) and 86% (inactive) | 116% (inactive) and 105% (inactive) | 106% (inactive) and 99.2% (inactive) | 94.2% (inactive) and 101% (inactive) | 100% (inactive) and 94.7% (inactive) | 90.9% (inactive) and 96.4% (inactive) | 103% (inactive) and 97.4% (inactive) | 101% (inactive) and 106% (inactive) | 127% (inactive)
OC(COc1cccc2ccccc12)CN1CCN(c2ccc(Cl)cc2)CC1 (centres undefined) | 84.6% (inactive) and 86.5% (inactive) | 92.4% (inactive) and 111% (inactive) | 90% (inactive) and 102% (inactive) | 96.5% (inactive) and 77.3% (inactive) | 49% (inactive) and 95% (inactive) | 75.1% (inactive) and 77% (inactive) | 109% (inactive) and 85.7% (inactive) | – | 80.9% (inactive) and 89.7% (inactive) | 121% (inactive)
O=Nc1ccc(O)cc1 | 78.9% (inactive) and 94.9% (inactive) | 95.5% (inactive) and 109% (inactive) | 104% (inactive) and 97.4% (inactive) | 101% (inactive) and 97.3% (inactive) | 109% (inactive) and 96.9% (inactive) | 90.4% (inactive) and 101% (inactive) | 87.8% (inactive) and 78.5% (inactive) | 99% (inactive) and 93.9% (inactive) | 98.2% (inactive) and 110% (inactive) | 104% (inactive) and 111% (inactive)
